These results are taken from PubChem BioAssay (NCATS).

Results filed as inconclusive are left out. Calls of active or inactive are those of the source. Calls come from the whole dose curve; as a rule, active = well fitted inhibition curve with a large enough effect; inconclusive = small, poorly fitted or top-dose-only effect; inactive = no such curve, though single readings can be large or run the other way.
Potency is the fitted concentration of half-maximal effect.

A short description of the assay: Confirmatory screen NINDS Rhodamine qHTS for Zika virus inhibitors (AID 1347161). Note: nearly all actives have a fitted effect of over 60% in size. The conditions noted are these: purified enzyme assay, Rhodamine110 substrate fluorescence, 15 min. The text has this:
Avindra Nath, Ph.D., National Institute of Neurological Disorders and Stroke (NINDS), Bethesda, MD
Radhakrishnan Padmanabhan, Ph.D., Georgetown University (GU), Washington D.C.
Zika Virus causes congenital defects, including microcephaly and is associated with Guillain-Barre syndrome, eningoencephalitis and myelitis in infected adult. […] Using a target-based approach, we hope to establish a screening paradigm to uncover novel, cell-active NS2B-NS3 protease (Zika Virus) specific inhibitors from NCATS' collection of small molecules using qHTS.
Four assay panel was created to identify potential Zika Virus inhibitors. Namely, (1) GU unlinked NS2B-NS3 AMC tagged protease qHTS, (2) GU unlinked NS2B-NS3 Rhodamine tagged protease qHTS, (3) NINDS linked NS2B-NS3 AMC tagged protease qHTS, (4) NINDS linked NS2B-NS3 Rhodamine tagged protease qHTS. Active compounds were re-acquired and re-screened to confirm inhibition. Inhibitors were further screened against various confirmatory and counterscreens in dose response format.
Early Translation Branch (ETB)
National Center for Advancing Translational Sciences (NCATS), Rockville, MD
National Institute of Health (NIH), Bethesda, Maryland
For the linked assay, Nath lab (NINDS) provided the purified linked NS2B-NS3 protease which is consists of hydrophilic domain of NS2B linked to the NS3 protease domain by a flexible (-[…]-) linker. Control compound aprotinin is obtained from Thermo Scientific (#78432; Waltham, Massachusetts). Rhodamine110 substrate ([N-Cbz]-Nle-Lys-Arg-Arg-Rhod110-Arg-Arg-Lys-Nle-[N-Cbz]) was purchased from either Genscript or Bachem.
1536-well Protease (Rhodamine110 Substrate) Assay:
Briefly, 3 microL of enzyme (25 nM final concentration), in assay buffer (10 mM Tris-HCl pH 8.0 with 0.01% Tween 20) were dispensed into a 1,536-well solid-bottom black plate (Greiner Bio One, Monroe, NC). Twenty-three nL of compounds (final concentration range 7.28 nM to 114 microM) or control Aprotinin (final concentration range 3.47 nM to 114 microM) were transferred via Wako Pin-tool (Wako Automation, Richmond, VA). Samples were incubated (room temperature, protected from light) for 15 minutes followed by a 1 microL Rhodamine110 substrate addition (1.5 microM final concentration). Plates were then immediately read on a ViewLux High-throughput CCD imager (PerkinElmer, Waltham, MA) equipped with FITC fluorescence optics (480(20) nm excitation, 540(25) nm emission), then incubated (room temperature, protected from light) for 15 minutes (~15% conversion). The change in fluorescence intensity over the 15-minute reaction period was normalized against no-inhibitor and no-enzyme controls and the resulting percent inhibition data were fitted to a 4-parameter Hill equation. Aprotinin was used as intraplate control.
In general terms: In qHTS, concentration-response curves come from the screen itself.
On to `CC(=O)O[C@@H]1C[C@]2(C)[C@@]3(CCC4[C@@]5(C)CC[C@H](O[C@@H]6O[C@H](C(=O)O)[C@@H](O)[C@H](O[C@@H]7O[C@H](CO)[C@H](O)[C@H](O)[C@H]7O[C@@H]7O[C@@H](C)[C@H](O)[C@@H](O)[C@H]7O[C@@H]7OC[C@](O)(CO)[C@H]7O)[C@H]6O[C@@H]6O[C@H](CO)[C@H](O)[C@H](O)[C@H]6O)C(C)(C)C5CC[C@]42C)O[C@@H](O)[C@]12C3CC(C)(C)[C@@H](OC(=O)/C=C/c1ccc(O)c(O)c1)[C@@H]2OC(=O)/C=C/c1ccccc1` (stereo not given in full), for which the Potency was 1.66 µM (active).
The value for `O=S(=O)(O)c1ccc2c(N=Nc3ccc(S(=O)(=O)O)c4ccccc34)c(O)c(S(=O)(=O)O)cc2c1` was 3.16 µM (active); that for `O=C(/C=C/c1c(C(=O)O)[nH]c2cc(Cl)cc(Cl)c12)Nc1ccccc1` was 2.48 µM (active); that for `CC1C/C=C/C=C\CCCCC(O)C/C=C/C(=O)O1` (stereo not given) was 49.4 µM (active).
Then `CC(C)(O)C1CC=C(C(=O)OCC2OC(Oc3c(O)cc(C(=O)O)cc3O)C(O)C(O)C2O)CC1` (stereo not given), with 7.64 µM (active); and `OC[C@H]1O[C@@H](Oc2ccc(O)c3cccc(O)c23)[C@H](O)[C@@H](O)[C@@H]1O`, with 6.1 µM (active); and `CC(C)C1=CCC(C)(O)C(OC2OC(CO)C(O)C(O)C2O)C1` (stereo not given), with 7.68 µM (active).
Then `COc1cccc(-n2nc(C(=O)O)cc2-c2ccc(C3CCCCC3)c(Cl)c2)c1`, with 1.97 µM (active).
In the case of `N#CC1C(=O)Nc2scc(-c3ccc(-c4ccccc4O)cc3)c2C1=O` (stereo not given), the Potency is 2.48 µM (active).
Then `Cc1nn(C)c(COc2ccc(N3CCN(S(=O)(=O)N(C)C)CC3)cc2)c1-c1cccc2c(CCCOc3cccc4ccccc34)c(C(=O)O)n(CCN3CCOCC3)c12`, with 1.56 µM (active); and `O=C(O)c1cnn(-c2nc3cc(OC(F)(F)F)c(Cl)cc3[nH]2)c1`, with 5.69 µM (active); and `CCOc1c2c(c(OCC)c3ccccc13)C(=O)N(c1ccc(CC(=O)NS(=O)(=O)c3ccccc3)cc1)C2`, with 4.41 µM (active).
As for `CC(C)c1cc2c(c(O)c1O[C@@H]1O[C@H](CO)[C@@H](O)[C@H](O)[C@H]1O)CC1(O)CCC(O)C(C)(C)C1CC2` (stereo not given in full), the Potency is 7.64 µM (active).
On to `CCOc1ccc(-c2ccc(Cn3c(CC(C)(C)C(=O)O)c(SC(C)(C)C)c4cc(OCc5ccc(C)cn5)ccc43)cc2)cn1`, for which the Potency is 2.21 µM (active).
The value for `O=C(O)c1cc(O)c2cccc(O)c2c1O[C@@H]1O[C@H](CO)[C@@H](O)[C@H](O)[C@H]1O` was 2.73 µM (active); that for `C=C1CC23CCC4[C@@](C)(CCC[C@@]4(C)C(=O)O)C2CCC1C3` (stereo not given in full) was 44.1 µM (active); that for `Nc1c(N=Nc2ccc(-c3ccc(N=Nc4cc(S(=O)(=O)O)c5ccccc5c4N)cc3)cc2)cc(S(=O)(=O)O)c2ccccc12` was 2.24 µM (active).
Then `CCCCS(=O)(=O)Nc1ncnc(OCCOc2ncc(Br)cn2)c1-c1ccc(Br)cc1`, with 35 µM (active); and `O=S(=O)(O)c1cc(O)c2c(N=Nc3ccc(Nc4ccccc4)c4c(S(=O)(=O)O)cccc34)cc(S(=O)(=O)O)cc2c1`, with 5.62 µM (active).
Then `CC1(C)CCC(C)(C)c2cc3c(cc21)Sc1ccccc1N=C3c1ccc(C(=O)O)cc1`, with 1.75 µM (active).
With `CC12CCC3C(C)(C)C(O)CCC3(C)C1Cc1c(oc(C(=O)O)cc1=O)O2` (stereo not given), the Potency is 27.3 µM (active).
The value for `CC1(C)CC2C3=CCC4C5(C)CCC(OC6OC(CO)C(O)C(OC7OC(CO)C(O)C(OC8OC(CO)C(O)C(OC9OC(COC%10OC(CO)C(O)C(O)C%10O)C(O)C(O)C9O)C8O)C7O)C6O)C(C)(C)C5CCC4(C)C3(C)CCC2(C(=O)O)CC1O` (stereo not given) was 7.42 µM (active); that for `NCc1ccc(OCCCc2sc(-c3ccc4c(c3)/C(=N/Nc3nc5ccccc5s3)CCC4)nc2C(=O)O)cc1` was 17.5 µM (active); that for `O=C(O)c1ccc(CCCc2ccc(OCCc3ccc(F)cc3)cc2)o1` was 2.78 µM (active).
As to `CC(C)C(=O)c1cn(CC(=O)COc2ccc(Oc3ccccc3)cc2)c2ccc(C(=O)O)cc12`, the Potency is 5.55 µM (active).
